# Measurements published in publication PMC7862700, “An all-to-all approach to the identification of sequence-specific readers for epigenetic DNA modifications on cytosine”.
# How the values were obtained:
# Assay in all cases: DAPPL (digital affinity profiling via proximity ligation, sequencing); 10 mM Tris-HCl pH 7.5, 50 mM NaCl, 1 mM DTT, 4% glycerol, room temperature, 30 min; GST-TFs on glutathione beads, 16-mer random dsDNA library, 0.1% formaldehyde crosslink after washing; high values mean tight binding
# FLI1 = biological target: T1, FLI1 (Homo sapiens, UniProt Q01543 1-452); conditions: protein: recombinant; tags: N-terminal GST; dsDNA, one strand shown
# T1 sequence: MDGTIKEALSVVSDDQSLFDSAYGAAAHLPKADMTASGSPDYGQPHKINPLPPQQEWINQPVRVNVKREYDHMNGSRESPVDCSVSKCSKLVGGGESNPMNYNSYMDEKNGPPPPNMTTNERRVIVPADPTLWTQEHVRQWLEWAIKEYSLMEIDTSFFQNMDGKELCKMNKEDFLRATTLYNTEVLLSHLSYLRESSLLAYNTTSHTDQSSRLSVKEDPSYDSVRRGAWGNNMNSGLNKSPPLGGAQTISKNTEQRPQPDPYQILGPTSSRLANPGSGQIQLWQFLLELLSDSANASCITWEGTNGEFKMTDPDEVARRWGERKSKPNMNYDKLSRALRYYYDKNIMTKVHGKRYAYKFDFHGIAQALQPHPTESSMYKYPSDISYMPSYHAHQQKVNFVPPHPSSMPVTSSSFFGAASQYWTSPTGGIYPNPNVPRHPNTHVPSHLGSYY
# Procedure, shortened: (§1)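 Beads coated with glutathione captured GST-fused human transcription factors that had been expressed in yeast, and the factors were then given DNA barcodes and pooled with a tag-only sample. The pools were incubated with 200 nmole of a random double-stranded 16-mer DNA library in Tris/NaCl/DTT/glycerol buffer for 30 min at room temperature, washed, crosslinked with 0.1% formaldehyde and proximity-ligated with BsaI/T4 ligase at 37 °C for 1 h. PCR amplification and Illumina NextSeq500 sequencing came last. Binding signal is each hexamer's read frequency for a factor divided by its frequency for the tag-only sample.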
# ELK1 = biological target: T2, ELK1 (Homo sapiens, UniProt P19419 1-428); conditions: protein: recombinant; tags: N-terminal GST; dsDNA, one strand shown
# T2 sequence: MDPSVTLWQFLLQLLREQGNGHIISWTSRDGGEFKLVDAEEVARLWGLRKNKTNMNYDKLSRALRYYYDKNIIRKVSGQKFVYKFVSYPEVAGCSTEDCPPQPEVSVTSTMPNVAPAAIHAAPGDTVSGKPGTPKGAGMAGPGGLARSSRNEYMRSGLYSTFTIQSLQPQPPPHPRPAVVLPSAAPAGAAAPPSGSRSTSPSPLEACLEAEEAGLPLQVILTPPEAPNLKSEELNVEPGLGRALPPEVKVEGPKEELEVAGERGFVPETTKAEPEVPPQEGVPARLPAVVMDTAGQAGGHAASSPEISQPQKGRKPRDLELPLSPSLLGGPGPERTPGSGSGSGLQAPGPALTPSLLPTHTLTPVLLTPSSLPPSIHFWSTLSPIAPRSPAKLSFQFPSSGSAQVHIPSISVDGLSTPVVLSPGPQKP
# Procedure, shortened: as §1
# GABPA = biological target: T3, GABPA (Homo sapiens, UniProt Q06546 1-454); conditions: protein: recombinant; tags: N-terminal GST; dsDNA, one strand shown
# T3 sequence: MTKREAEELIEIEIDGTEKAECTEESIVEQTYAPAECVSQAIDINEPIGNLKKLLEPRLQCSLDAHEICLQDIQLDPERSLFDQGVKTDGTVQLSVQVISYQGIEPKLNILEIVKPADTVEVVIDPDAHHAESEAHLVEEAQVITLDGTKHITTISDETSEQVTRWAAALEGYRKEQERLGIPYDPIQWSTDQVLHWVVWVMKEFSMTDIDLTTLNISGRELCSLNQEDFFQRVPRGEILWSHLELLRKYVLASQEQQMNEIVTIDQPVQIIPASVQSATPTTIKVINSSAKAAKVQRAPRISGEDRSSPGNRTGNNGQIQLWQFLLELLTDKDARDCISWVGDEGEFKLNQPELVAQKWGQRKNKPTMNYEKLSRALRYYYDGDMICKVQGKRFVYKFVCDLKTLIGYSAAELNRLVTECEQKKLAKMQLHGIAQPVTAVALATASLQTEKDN
# Procedure, shortened: as §1
# ERG = biological target: T4, ERG (Homo sapiens, UniProt P11308 1-479); conditions: protein: recombinant; tags: N-terminal GST; dsDNA, one strand shown
# T4 sequence: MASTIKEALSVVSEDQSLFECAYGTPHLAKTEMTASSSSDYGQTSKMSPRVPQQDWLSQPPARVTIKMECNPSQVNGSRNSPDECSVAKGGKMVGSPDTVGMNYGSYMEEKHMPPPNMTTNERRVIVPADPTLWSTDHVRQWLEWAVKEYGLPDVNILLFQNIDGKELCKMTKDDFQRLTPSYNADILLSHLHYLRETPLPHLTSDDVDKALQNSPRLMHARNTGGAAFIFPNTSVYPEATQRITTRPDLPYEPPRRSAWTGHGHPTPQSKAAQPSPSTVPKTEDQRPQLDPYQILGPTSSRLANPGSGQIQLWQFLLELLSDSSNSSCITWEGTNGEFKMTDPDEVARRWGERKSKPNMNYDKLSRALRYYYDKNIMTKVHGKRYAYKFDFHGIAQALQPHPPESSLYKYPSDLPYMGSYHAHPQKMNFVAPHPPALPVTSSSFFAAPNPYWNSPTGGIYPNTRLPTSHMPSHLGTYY
# Procedure, shortened: as §1
# ELF1 = ELF1 (Homo sapiens, UniProt P32519 1-619); conditions: protein: recombinant; tags: N-terminal GST; dsDNA, one strand shown
# Procedure, shortened: as §1
# EHF = biological target: T5, EHF (Homo sapiens, UniProt Q9NZC4 1-300); conditions: protein: recombinant; tags: N-terminal GST; dsDNA, one strand shown
# T5 sequence: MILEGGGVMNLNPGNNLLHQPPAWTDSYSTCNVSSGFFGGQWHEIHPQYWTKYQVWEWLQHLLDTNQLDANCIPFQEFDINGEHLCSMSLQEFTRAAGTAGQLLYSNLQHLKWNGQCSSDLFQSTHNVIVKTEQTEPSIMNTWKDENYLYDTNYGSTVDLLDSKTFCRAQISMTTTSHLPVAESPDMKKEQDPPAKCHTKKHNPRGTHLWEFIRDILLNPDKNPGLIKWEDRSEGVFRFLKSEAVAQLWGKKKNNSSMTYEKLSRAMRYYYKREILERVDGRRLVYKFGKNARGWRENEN
# Procedure, shortened: as §1
# SPI1 = SPI1 (Homo sapiens, UniProt P17947 1-270); conditions: protein: recombinant; tags: N-terminal GST; dsDNA, one strand shown
# Procedure, shortened: as §1
# SPIB = SPIB (Homo sapiens, UniProt Q01892 1-262); conditions: protein: recombinant; tags: N-terminal GST; dsDNA, one strand shown
# Procedure, shortened: as §1
# ELK3 = biological target: T6, ELK3 (Homo sapiens, UniProt P41970 1-407); conditions: protein: recombinant; tags: N-terminal GST; dsDNA, one strand shown
# T6 sequence: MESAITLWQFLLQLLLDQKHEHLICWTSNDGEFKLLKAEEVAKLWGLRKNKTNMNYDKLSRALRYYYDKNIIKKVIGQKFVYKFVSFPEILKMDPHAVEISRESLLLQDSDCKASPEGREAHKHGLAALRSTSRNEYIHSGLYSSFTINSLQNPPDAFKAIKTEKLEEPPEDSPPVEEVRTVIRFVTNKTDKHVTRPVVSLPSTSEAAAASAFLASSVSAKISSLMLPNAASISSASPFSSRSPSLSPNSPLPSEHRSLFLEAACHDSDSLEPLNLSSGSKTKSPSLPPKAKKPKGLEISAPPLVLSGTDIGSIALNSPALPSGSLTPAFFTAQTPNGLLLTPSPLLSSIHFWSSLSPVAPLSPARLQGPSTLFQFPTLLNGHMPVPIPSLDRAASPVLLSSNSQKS
# Procedure, shortened: as §1
# FEV = biological target: T7, FEV (Homo sapiens, UniProt Q99581 1-238); conditions: protein: recombinant; tags: N-terminal GST; dsDNA, one strand shown
# T7 sequence: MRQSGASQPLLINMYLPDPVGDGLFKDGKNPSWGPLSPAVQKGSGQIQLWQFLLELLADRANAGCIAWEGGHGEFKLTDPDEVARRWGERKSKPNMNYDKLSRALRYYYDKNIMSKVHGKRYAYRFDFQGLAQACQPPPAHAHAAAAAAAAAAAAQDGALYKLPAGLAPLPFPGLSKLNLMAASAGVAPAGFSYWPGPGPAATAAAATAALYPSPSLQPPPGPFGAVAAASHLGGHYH
# Procedure, shortened: as §1
# ETV5 = ETV5 (Homo sapiens, UniProt P41161 1-510); conditions: protein: recombinant; tags: N-terminal GST; dsDNA, one strand shown
# Procedure, shortened: as §1
# HSF1 = HSF1 (Homo sapiens, UniProt Q00613 1-529); conditions: protein: recombinant; tags: N-terminal GST; chain copies: 3; dsDNA, one strand shown
# Procedure, shortened: as §1
# SPIC = biological target: T8, SPIC (Homo sapiens, UniProt Q8N5J4 1-248); conditions: protein: recombinant; tags: N-terminal GST; dsDNA, one strand shown
# T8 sequence: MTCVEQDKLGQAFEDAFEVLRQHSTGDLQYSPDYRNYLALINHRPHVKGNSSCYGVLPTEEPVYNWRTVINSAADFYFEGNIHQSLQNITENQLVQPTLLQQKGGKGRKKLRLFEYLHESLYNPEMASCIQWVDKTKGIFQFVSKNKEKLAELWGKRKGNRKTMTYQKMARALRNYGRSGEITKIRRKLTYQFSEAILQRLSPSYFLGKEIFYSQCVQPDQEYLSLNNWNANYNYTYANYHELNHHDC
# Procedure, shortened: as §1
# ELF4 = ELF4 (Homo sapiens, UniProt Q99607 1-663); conditions: protein: recombinant; tags: N-terminal GST; dsDNA, one strand shown
# Procedure, shortened: as §1
# ELK4 = biological target: T9, ELK4 (Homo sapiens, UniProt P28324-2 1-405); conditions: protein: recombinant; tags: N-terminal GST; dsDNA, one strand shown
# T9 sequence: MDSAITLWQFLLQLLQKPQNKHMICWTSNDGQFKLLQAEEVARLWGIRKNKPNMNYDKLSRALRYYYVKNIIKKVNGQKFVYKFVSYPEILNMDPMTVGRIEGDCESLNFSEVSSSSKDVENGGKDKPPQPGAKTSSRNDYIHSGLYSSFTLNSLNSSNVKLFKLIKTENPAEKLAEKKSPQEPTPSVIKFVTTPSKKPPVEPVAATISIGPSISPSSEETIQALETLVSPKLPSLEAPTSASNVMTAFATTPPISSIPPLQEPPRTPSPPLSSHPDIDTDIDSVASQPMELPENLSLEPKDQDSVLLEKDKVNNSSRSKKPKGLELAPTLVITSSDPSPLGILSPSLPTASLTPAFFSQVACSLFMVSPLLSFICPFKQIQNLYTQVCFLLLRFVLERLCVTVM
# Procedure, shortened: as §1
# ETV2 = biological target: T10, ETV2 (Homo sapiens, UniProt O00321 1-342); conditions: protein: recombinant; tags: N-terminal GST; dsDNA, one strand shown
# T10 sequence: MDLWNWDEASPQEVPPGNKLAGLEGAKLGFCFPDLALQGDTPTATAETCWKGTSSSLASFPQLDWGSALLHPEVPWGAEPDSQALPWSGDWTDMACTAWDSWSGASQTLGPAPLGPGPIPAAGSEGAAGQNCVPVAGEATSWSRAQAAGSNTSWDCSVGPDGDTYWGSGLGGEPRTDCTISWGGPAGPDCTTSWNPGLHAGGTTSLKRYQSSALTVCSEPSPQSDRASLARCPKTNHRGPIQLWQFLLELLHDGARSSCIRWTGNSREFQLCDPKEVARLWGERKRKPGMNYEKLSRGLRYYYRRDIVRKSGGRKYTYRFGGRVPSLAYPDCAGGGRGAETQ
# Procedure, shortened: as §1
# ELF3 = biological target: T11, ELF3 (Homo sapiens, UniProt P78545 1-371); conditions: protein: recombinant; tags: N-terminal GST; dsDNA, one strand shown
# T11 sequence: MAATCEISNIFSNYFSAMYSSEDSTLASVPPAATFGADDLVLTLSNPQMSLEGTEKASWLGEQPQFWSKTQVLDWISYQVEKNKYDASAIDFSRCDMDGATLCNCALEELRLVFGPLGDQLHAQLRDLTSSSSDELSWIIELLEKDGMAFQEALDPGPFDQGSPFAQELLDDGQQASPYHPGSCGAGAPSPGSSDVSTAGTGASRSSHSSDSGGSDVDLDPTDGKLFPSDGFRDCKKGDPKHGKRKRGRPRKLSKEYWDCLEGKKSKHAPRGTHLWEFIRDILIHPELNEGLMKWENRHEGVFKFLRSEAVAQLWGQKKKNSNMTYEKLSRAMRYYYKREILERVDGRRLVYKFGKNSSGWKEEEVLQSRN
# Procedure, shortened: as §1
# CRX = CRX (Homo sapiens, UniProt O43186 1-299); conditions: protein: recombinant; tags: N-terminal GST; dsDNA, one strand shown
# Procedure, shortened: as §1
# ETV1 = ETV1 (Homo sapiens, UniProt P50549 1-477); conditions: protein: recombinant; tags: N-terminal GST; dsDNA, one strand shown
# Procedure, shortened: as §1
# Sequence of CRX (O43186 whole entry): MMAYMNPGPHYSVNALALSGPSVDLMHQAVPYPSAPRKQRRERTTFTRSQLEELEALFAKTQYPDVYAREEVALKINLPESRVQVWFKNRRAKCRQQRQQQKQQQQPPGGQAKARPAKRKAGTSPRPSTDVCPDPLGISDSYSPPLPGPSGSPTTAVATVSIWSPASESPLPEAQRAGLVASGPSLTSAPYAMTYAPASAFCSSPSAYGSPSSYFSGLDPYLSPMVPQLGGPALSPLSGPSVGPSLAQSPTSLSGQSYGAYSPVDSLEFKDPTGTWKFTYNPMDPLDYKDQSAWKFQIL
# Sequence of ELF1 (P32519 whole entry): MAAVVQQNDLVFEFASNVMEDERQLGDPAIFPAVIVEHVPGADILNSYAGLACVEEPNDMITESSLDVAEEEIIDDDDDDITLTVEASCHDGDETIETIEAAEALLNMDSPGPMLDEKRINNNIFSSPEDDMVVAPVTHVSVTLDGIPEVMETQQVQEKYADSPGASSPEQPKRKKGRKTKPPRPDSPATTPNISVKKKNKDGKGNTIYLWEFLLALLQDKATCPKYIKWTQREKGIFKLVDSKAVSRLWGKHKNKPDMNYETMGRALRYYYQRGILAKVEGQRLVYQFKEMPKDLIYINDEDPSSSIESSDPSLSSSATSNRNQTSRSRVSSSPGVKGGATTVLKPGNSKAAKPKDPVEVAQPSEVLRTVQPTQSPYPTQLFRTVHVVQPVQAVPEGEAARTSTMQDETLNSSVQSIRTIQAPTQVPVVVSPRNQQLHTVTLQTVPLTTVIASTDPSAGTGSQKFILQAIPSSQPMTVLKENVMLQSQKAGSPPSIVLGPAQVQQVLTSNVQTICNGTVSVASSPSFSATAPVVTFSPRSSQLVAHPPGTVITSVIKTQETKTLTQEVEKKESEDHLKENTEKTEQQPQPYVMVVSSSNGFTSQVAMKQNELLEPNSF
# Sequence of HSF1 (Q00613 whole entry): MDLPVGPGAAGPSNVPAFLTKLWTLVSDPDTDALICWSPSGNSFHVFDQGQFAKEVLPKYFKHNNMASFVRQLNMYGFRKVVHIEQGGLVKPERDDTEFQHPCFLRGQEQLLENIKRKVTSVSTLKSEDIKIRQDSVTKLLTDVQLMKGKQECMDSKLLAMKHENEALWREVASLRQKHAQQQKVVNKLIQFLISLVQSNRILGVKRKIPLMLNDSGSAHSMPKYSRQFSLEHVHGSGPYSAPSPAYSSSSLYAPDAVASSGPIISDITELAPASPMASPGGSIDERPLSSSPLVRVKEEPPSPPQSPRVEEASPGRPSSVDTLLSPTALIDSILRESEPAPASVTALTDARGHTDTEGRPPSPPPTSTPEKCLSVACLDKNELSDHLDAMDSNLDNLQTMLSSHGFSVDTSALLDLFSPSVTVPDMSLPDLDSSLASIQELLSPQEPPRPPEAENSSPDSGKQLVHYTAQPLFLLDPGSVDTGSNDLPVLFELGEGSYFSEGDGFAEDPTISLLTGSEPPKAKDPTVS
# Sequence of ETV5 (P41161 whole entry): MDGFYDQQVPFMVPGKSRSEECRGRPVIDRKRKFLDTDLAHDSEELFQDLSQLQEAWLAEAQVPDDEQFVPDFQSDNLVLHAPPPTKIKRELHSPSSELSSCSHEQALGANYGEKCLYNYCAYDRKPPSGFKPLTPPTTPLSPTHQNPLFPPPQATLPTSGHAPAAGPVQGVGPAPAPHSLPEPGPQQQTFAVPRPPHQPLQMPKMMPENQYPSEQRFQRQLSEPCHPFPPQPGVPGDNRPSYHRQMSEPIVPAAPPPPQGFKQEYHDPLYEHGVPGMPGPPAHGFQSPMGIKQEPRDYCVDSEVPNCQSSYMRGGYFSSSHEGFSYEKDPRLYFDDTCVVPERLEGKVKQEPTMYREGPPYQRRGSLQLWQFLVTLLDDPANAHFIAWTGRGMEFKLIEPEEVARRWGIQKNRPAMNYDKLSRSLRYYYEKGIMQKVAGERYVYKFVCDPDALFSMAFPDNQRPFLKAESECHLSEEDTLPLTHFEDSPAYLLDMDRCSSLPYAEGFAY
# Sequence of ELF4 (Q99607 whole entry): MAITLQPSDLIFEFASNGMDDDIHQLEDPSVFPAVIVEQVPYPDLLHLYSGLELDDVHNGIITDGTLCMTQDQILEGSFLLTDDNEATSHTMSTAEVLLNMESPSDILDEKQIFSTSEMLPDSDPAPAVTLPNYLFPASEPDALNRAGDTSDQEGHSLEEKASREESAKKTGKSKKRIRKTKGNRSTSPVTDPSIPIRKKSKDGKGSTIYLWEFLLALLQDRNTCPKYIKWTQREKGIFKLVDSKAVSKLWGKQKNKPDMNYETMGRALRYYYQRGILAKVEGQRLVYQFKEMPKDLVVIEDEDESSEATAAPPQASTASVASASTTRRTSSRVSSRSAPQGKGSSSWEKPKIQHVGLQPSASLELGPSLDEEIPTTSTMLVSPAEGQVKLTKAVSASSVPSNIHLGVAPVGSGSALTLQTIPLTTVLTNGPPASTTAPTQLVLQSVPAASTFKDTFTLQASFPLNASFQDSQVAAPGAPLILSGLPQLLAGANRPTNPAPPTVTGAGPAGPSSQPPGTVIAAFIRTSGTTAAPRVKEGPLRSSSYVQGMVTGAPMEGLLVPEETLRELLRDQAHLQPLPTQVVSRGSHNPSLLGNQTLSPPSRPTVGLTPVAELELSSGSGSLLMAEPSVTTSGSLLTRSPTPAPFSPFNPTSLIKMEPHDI
# Sequence of ETV1 (P50549 whole entry): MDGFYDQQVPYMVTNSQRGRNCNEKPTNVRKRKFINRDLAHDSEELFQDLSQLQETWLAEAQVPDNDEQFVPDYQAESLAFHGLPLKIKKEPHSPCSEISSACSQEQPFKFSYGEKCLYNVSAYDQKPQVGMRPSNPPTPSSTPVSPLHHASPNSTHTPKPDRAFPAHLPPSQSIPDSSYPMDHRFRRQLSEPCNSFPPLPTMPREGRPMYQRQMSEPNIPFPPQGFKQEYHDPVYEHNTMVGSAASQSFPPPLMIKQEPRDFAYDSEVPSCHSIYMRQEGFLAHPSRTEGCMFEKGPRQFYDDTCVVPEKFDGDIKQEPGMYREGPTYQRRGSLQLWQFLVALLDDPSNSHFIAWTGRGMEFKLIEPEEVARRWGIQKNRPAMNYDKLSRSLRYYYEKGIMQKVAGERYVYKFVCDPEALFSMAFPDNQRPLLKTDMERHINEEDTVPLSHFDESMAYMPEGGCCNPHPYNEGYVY
# Sequence of SPIB (Q01892 whole entry): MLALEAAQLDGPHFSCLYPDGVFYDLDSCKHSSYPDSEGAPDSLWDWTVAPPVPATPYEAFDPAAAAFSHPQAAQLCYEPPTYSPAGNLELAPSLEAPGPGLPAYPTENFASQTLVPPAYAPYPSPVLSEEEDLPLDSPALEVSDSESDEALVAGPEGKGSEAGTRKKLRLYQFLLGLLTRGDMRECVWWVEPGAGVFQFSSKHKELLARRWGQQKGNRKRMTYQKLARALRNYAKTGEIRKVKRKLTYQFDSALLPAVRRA
sequence,measurement,setting,value
TTTTTA,binding signal,FLI1,"1.23 fold enrichment (6-mer frequency, TF over GST control)"
same,binding signal,ELK1,"1.2 fold enrichment (6-mer frequency, TF over GST control)"
same,binding signal,GABPA,"1.23 fold enrichment (6-mer frequency, TF over GST control)"
same,binding signal,ERG,"1.25 fold enrichment (6-mer frequency, TF over GST control)"
same,binding signal,ELF1,"1.35 fold enrichment (6-mer frequency, TF over GST control)"
same,binding signal,EHF,"1.37 fold enrichment (6-mer frequency, TF over GST control)"
same,binding signal,SPI1,"1.47 fold enrichment (6-mer frequency, TF over GST control)"
same,binding signal,SPIB,"1.37 fold enrichment (6-mer frequency, TF over GST control)"
same,binding signal,ELK3,"1.3 fold enrichment (6-mer frequency, TF over GST control)"
same,binding signal,FEV,"1.34 fold enrichment (6-mer frequency, TF over GST control)"
same,binding signal,ETV5,"1.3 fold enrichment (6-mer frequency, TF over GST control)"
same,binding signal,HSF1,"1.42 fold enrichment (6-mer frequency, TF over GST control)"
same,binding signal,SPIC,"1.32 fold enrichment (6-mer frequency, TF over GST control)"
same,binding signal,ELF4,"1.34 fold enrichment (6-mer frequency, TF over GST control)"
same,binding signal,ELK4,"1.37 fold enrichment (6-mer frequency, TF over GST control)"
same,binding signal,ETV2,"1.38 fold enrichment (6-mer frequency, TF over GST control)"
same,binding signal,ELF3,"1.43 fold enrichment (6-mer frequency, TF over GST control)"
same,binding signal,CRX,"1.65 fold enrichment (6-mer frequency, TF over GST control)"
same,binding signal,ETV1,"1.32 fold enrichment (6-mer frequency, TF over GST control)"
